Test results from PubChem BioAssay AID1159580 (chemical genetic matrix, 2015).
Screen size: about 5,500 compounds; about 2,000 (36%) were called active. About 18% were inconclusive and are not listed. Cut-off read from the data, not from the text of the source: active = normalized growth mostly below about 0.91 (no sharp cut-off); inconclusive = no clear call, values can overlap the other calls; inactive = mostly above about 0.92. This is one part of the list.

Test: chemical genetic growth profiling, strain panel (AID 1159580);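 note: tested at 20 µM; growth read once vehicle control cultures reached saturation at 30 °C; 1 = growth at the plate median or of vehicle wells; lower values mean less growth of the strain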
Settings: growth OD

Measured: normalized growth

COC(C)(C)CCC[C@H](C)C/C=C/C(C)=C/C(=O)OC(C)C
inactive: S. cerevisiae deletion strains, locus YJR075W, strain HOC1, stronger effect = lower value 1.02 | S. cerevisiae deletion strains, locus YKL009W, strain mrt4, stronger effect = lower value 0.979 | S. cerevisiae deletion strains, locus YKL068W, stronger effect = lower value 1.01 | S. cerevisiae deletion strains, locus YKL085W, strain MDH1 (second series), stronger effect = lower value 1 | S. cerevisiae deletion strains, locus YKL085W, strain MDH1, stronger effect = lower value 1 | S. cerevisiae deletion strains, locus YKL160W, strain elf1, stronger effect = lower value 1.02 | S. cerevisiae deletion strains, locus YKL190W, strain CNB1, stronger effect = lower value 0.985 | S. cerevisiae deletion strains, locus YKR001C, strain vps1, stronger effect = lower value 1.03 | S. cerevisiae deletion strains, locus YKR026C, strain gcn3, stronger effect = lower value 1.02 | S. cerevisiae deletion strains, locus YKR091W, strain srl3, stronger effect = lower value 1.02 | S. cerevisiae deletion strains, locus YLL001W, strain dnm1, stronger effect = lower value 1.01 | S. cerevisiae deletion strains, locus YLL026W, stronger effect = lower value 1.01 | S. cerevisiae deletion strains, locus YLL041C, strain sdh2, stronger effect = lower value 1 | S. cerevisiae deletion strains, locus YLR027C, strain aat2, stronger effect = lower value 1.01 | S. cerevisiae deletion strains, locus YLR039C, strain RIC1, stronger effect = lower value 1.04 | S. cerevisiae deletion strains, locus YLR058C, strain SHM2, stronger effect = lower value 1 | S. cerevisiae deletion strains, locus YLR102C, strain apc9, stronger effect = lower value 1.02 | S. cerevisiae deletion strains, locus YLR113W, strain HOG1, stronger effect = lower value 0.971 | S. cerevisiae deletion strains, locus YLR221C, strain rsa3, stronger effect = lower value 0.973 | S. cerevisiae deletion strains, locus YLR258W, strain gsy2, stronger effect = lower value 1.03 | S. cerevisiae deletion strains, locus YLR262C, strain YPT6 (second series), stronger effect = lower value 0.953 | S. cerevisiae deletion strains, locus YLR262C, strain YPT6, stronger effect = lower value 1.06 | S. cerevisiae deletion strains, locus YLR268W, strain sec22, stronger effect = lower value 1.05 | S. cerevisiae deletion strains, locus YLR320W, strain mms22, stronger effect = lower value 0.992 | S. cerevisiae deletion strains, locus YLR330W, strain CHS5, stronger effect = lower value 1.01 | S. cerevisiae deletion strains, locus YLR342W, strain FKS1 (second series), stronger effect = lower value 1.02 | S. cerevisiae deletion strains, locus YLR342W, strain FKS1, stronger effect = lower value 1.01 | S. cerevisiae deletion strains, locus YLR357W, strain rsc2, stronger effect = lower value 1.01 | S. cerevisiae deletion strains, locus YLR370C, strain arc18, stronger effect = lower value 0.997 | S. cerevisiae deletion strains, locus YLR371W, strain rom2, stronger effect = lower value 1.04 | S. cerevisiae deletion strains, locus YLR384C, strain iki3, stronger effect = lower value 1 | S. cerevisiae deletion strains, locus YLR418C, strain cdc73, stronger effect = lower value 1.05 | S. cerevisiae deletion strains, locus YML016C, strain PPZ1, stronger effect = lower value 1.02 | S. cerevisiae deletion strains, locus YML032C, strain rad52, stronger effect = lower value 1.03 | S. cerevisiae deletion strains, locus YML120C, strain ndi1, stronger effect = lower value 1.01 | S. cerevisiae deletion strains, locus YML124C, strain tub3, stronger effect = lower value 1.03 | S. cerevisiae deletion strains, locus YMR058W, strain fet3, stronger effect = lower value 1.01 | S. cerevisiae deletion strains, locus YMR078C, strain ctf18, stronger effect = lower value 1.02 | S. cerevisiae deletion strains, locus YMR125W, strain sto1, stronger effect = lower value 1.02 | S. cerevisiae deletion strains, locus YMR129W, stronger effect = lower value 1.01 | S. cerevisiae deletion strains, locus YMR205C, strain PFK2, stronger effect = lower value 0.979 | S. cerevisiae deletion strains, locus YMR223W, strain ubp8, stronger effect = lower value 1.02 | S. cerevisiae deletion strains, locus YMR231W, strain pep5, stronger effect = lower value 1.03 | S. cerevisiae deletion strains, locus YMR263W, strain SAP30, stronger effect = lower value 1.01 | S. cerevisiae deletion strains, locus YMR307W, strain GAS1, stronger effect = lower value 1 | S. cerevisiae deletion strains, locus YNL067W, strain RPL9B, stronger effect = lower value 1.01 | S. cerevisiae deletion strains, locus YNL071W, strain lat1, stronger effect = lower value 1.01 | S. cerevisiae deletion strains, locus YNL128W, strain TEP1, stronger effect = lower value 1.01 | S. cerevisiae deletion strains, locus YNL153C, strain GIM3, stronger effect = lower value 1.01 | S. cerevisiae deletion strains, locus YNL183C, strain NPR1, stronger effect = lower value 0.891 | S. cerevisiae deletion strains, locus YNL209W, strain ssb2, stronger effect = lower value 0.998 | S. cerevisiae deletion strains, locus YNL233W, strain BNI4, stronger effect = lower value 1.02 | S. cerevisiae deletion strains, locus YNL248C, strain rpa49, stronger effect = lower value 0.996 | S. cerevisiae deletion strains, locus YNL250W, strain rad50, stronger effect = lower value 1.03 | S. cerevisiae deletion strains, locus YNL271C, strain bni1, stronger effect = lower value 1.03 | S. cerevisiae deletion strains, locus YNL298W, strain CLA4, stronger effect = lower value 1.03 | S. cerevisiae deletion strains, locus YNL307C, strain MCK1, stronger effect = lower value 1.04 | S. cerevisiae deletion strains, locus YNL322C, strain KRE1 (second series), stronger effect = lower value 1.05 | S. cerevisiae deletion strains, locus YNL322C, strain KRE1, stronger effect = lower value 1 | S. cerevisiae deletion strains, locus YNR049C, strain mso1, stronger effect = lower value 1.02 | S. cerevisiae deletion strains, locus YNR052C, strain pop2, stronger effect = lower value 1.02 | S. cerevisiae deletion strains, locus YOL006C, strain TOP1, stronger effect = lower value 1.07 | S. cerevisiae deletion strains, locus YOL012C, strain htz1 1.31 | S. cerevisiae deletion strains, locus YOL147C, strain pex11, stronger effect = lower value 1.02 | S. cerevisiae deletion strains, locus YOR001W, strain rrp6, stronger effect = lower value 0.987 | S. cerevisiae deletion strains, locus YOR061W, strain CKA2, stronger effect = lower value 1.01 | S. cerevisiae deletion strains, locus YOR069W, strain VPS5, stronger effect = lower value 1 | S. cerevisiae deletion strains, locus YOR070C, strain gyp1, stronger effect = lower value 0.993 | S. cerevisiae deletion strains, locus YOR080W, strain dia2, stronger effect = lower value 1.02 | S. cerevisiae deletion strains, locus YOR083W, strain WHI5, stronger effect = lower value 1.01 | S. cerevisiae deletion strains, locus YOR106W, strain vam3, stronger effect = lower value 0.948 | S. cerevisiae deletion strains, locus YOR136W, strain idh2, stronger effect = lower value 1.02 | S. cerevisiae deletion strains, locus YOR144C, strain elg1, stronger effect = lower value 1.02 | S. cerevisiae deletion strains, locus YOR184W, strain ser1, stronger effect = lower value 1.04 | S. cerevisiae deletion strains, locus YOR231W, strain MKK1, stronger effect = lower value 0.984 | S. cerevisiae deletion strains, locus YOR265W, strain rbl2, stronger effect = lower value 1.03 | S. cerevisiae deletion strains, locus YOR270C, strain vph1, stronger effect = lower value 0.931 | S. cerevisiae deletion strains, locus YOR290C, strain snf2, stronger effect = lower value 1.08 | S. cerevisiae deletion strains, locus YOR316C, strain cot1, stronger effect = lower value 1.02 | S. cerevisiae deletion strains, locus YPL051W, strain arl3, stronger effect = lower value 1 | S. cerevisiae deletion strains, locus YPL055C, strain LGE1, stronger effect = lower value 1.01 | S. cerevisiae deletion strains, locus YPL078C, strain atp4, stronger effect = lower value 1 | S. cerevisiae deletion strains, locus YPL106C, strain sse1, stronger effect = lower value 1.05 | S. cerevisiae deletion strains, locus YPL240C, strain hsp82, stronger effect = lower value 1.01 | S. cerevisiae deletion strains, locus YPL241C, strain CIN2, stronger effect = lower value 0.999 | S. cerevisiae deletion strains, locus YPL256C, strain CLN2, stronger effect = lower value 0.992 | S. cerevisiae deletion strains, locus YPR119W, strain clb2, stronger effect = lower value 1.02 | S. cerevisiae deletion strains, locus YPR141C, strain kar3, stronger effect = lower value 1.03 | S. cerevisiae deletion strains, locus YPR163C, strain tif3, stronger effect = lower value 1.04 | S. cerevisiae deletion strains, locus YPR167C, strain met16, stronger effect = lower value 1.02 | S. cerevisiae deletion strains, strain wtn01, stronger effect = lower value 1.05 | S. cerevisiae strains, strain wild type, stronger effect = lower value 1.01
